High-throughput results as filed in PubChem BioAssay.
The full list was thinned out, with hits kept by preference.
HT1080NT lethal = kills 2HG-producing HT-1080-NT fibrosarcoma cells | HT-1080-NT fibrosarcoma viability, CellTiter-Glo ATP luminescence, 48 h | Potency, µM (highest dose often 46.1 µM), for the others: top-dose activity, negative = less viability, hits mostly cytotoxic | 360,000 tested, 1.6% active | AID 686970;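 further: NT is the 2HG producing partner of a matched IDH1 knockdown line; potency means the concentration at half of the fitted maximal effect; 0% = DMSO-treated cells and -100% = media-only wells without cells; nearly all actives have a fitted effect of over 55% in size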
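Read-out is CellTiter-Glo luminescence after 10 minutes at room temperature, following 48 hours' compound treatment of HT-1080-NT cells (750 cells/well, RPMI, 5% FBS, 37 degrees C).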
DT40 TDP1 no CPT = qHTS for Inhibitors of human tyrosyl-DNA phosphodiesterase 1 (TDP1): qHTS in cells in absence of CPT; Potency, µM (doses to about 46.2 µM), inactives show at the top dose activity change, negative = growth inhibition, usual class: inhibitors; DT40 Tdp1-/- hTDP1 cells, no CPT, ATP luminescence, 48 h; 420,000 tested, 15% active; AID 686978, 2013; further: potency means the concentration at half of the fitted maximal effect; nearly all actives have a fitted effect of over 55% in size
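Stably hTDP1-transfected Tdp1-null chicken DT40 cells were treated with library compounds minus camptothecin and grown for at least 48 hr at 37 °C, after which cellular ATP was quantified by luminescence.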
IL-1B inflam inh = inhibitors of inflammasome signaling (IL-1 beta secretion); THP-1 LPS/ATP IL-1B secretion, AlphaLISA, 16 h; stronger effect = lower value; activity change, % at 57.5 µM; 360,000 tested, 4.7% active; AID 743279; in the data active means activity change below about -50%; inconclusive means mostly about -30% to -49%
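Secreted IL-1B measured by AlphaLISA bead assay after 16 h compound exposure of THP-1 cells; compounds (final up to 57.5 uM) added 1 h before LPS (250 ng/mL) and ATP (1.25 mM) stimulation; lower signal means less secretion.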
DT40 TDP1 CPT = growth inhibition of DT40 Tdp1-/-;hTDP1 cells with camptothecin (screen for TDP1 inhibitors). Potency, µM (top dose mostly 46.2 µM), for the others: at the top dose activity change, negative = growth inhibition, actives largely listed as inhibitors. chicken DT40 Tdp1-/-;hTDP1 cells + 20 nM CPT, ATP luminescence, 48 h. AID 686979. 420,000 tested, 12% active; further: potency means the concentration at half of the fitted maximal effect; nearly all actives have a fitted effect of over 55% in size
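Cell growth measured by CellTiter-Glo luminescence after a minimum 48 h, 37 C compound exposure with 20 nM CPT in Tdp1-knockout DT40 cells stably expressing hTDP1, seeded 400/well; qHTS titration format.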
12-LOX inh = blocks human arachidonate 12S-lipoxygenase | P18054 | purified 12hLO, xylenol orange hydroperoxide absorbance | Potency, µM (highest dose often 108 µM), inactives show top-dose activity change, negative = inhibition, usual class: inhibitors | 580,000 tested, 1.1% active | AID 1671190; further: potency means the concentration at half of the fitted maximal effect
Target sequence (P18054 whole entry, looked up): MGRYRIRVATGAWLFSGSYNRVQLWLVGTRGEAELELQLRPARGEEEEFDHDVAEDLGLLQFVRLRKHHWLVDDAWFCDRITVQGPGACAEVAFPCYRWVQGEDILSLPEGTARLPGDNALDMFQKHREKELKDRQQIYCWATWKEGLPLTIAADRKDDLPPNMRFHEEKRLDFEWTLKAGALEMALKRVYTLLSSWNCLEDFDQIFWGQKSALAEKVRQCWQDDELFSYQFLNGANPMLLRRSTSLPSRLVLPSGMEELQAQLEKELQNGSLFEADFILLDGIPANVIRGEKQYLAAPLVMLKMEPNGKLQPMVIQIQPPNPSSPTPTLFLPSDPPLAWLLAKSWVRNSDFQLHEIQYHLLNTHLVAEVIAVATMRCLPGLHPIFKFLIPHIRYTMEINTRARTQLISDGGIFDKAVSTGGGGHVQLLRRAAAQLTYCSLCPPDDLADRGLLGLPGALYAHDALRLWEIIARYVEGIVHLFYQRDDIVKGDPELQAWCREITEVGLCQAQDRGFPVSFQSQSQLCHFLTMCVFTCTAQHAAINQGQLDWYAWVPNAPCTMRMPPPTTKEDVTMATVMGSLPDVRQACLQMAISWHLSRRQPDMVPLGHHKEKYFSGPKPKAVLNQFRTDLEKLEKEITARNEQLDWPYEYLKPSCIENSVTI
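Purified human 12hLO at 150 nM in 25 mM Hepes, 0.01% Triton X-100, pH 7.0, preincubated 15 min at room temperature with compound. Reaction started with 40 uM arachidonic acid, 30 min at room temperature. Hydroperoxide measured by Fe-xylenol orange, 573/405 nm absorbance ratio.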
HT1080 IDH1KD tx = kills HT-1080 cells with IDH1 knockdown; 360,000 tested, 2% active; HT-1080 IDH1 knockdown viability, ATP luminescence, 48 h; AID 686971; Potency, µM (doses to about 46.1 µM), for inactives: at the top dose activity, negative = toxicity, usual class: cytotoxic;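 further: potency means the concentration at half of the fitted maximal effect; 0% = DMSO wells and -100% = cell-free medium wells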
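Assay cells: HT-1080 with IDH1 knockdown, 750 per well, RPMI/5% FBS. Exposure: 48 h at 37 °C following 2 h pre-incubation. Read: CellTiter-Glo luminescence; fitted concentration-response, curve class assigned.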
* hit, by the source's call; ? = inconclusive; . = not tested or not shown; ! = not active in a repeat; [ ] = remark or other dose. Unless noted, the call rests on the fitted dose curve; in most records, active means well fitted curve in the direction sought with a large enough effect; inconclusive means small, poorly fitted or top-dose-only effect, or another doubt; inactive means no such curve, though single readings can be large; an effect the other way counts as inactive or inconclusive. Unless noted, on the % scale 0 is the no-effect control and ±100 the full control effect.

SMILES | HT1080NT lethal | DT40 TDP1 no CPT | IL-1B inflam inh | DT40 TDP1 CPT | 12-LOX inh | HT1080 IDH1KD tx
CCOC(=O)c1c(C)n(-c2ccccc2)c2ccc(O)cc12 | -19% | ? | 23 | -28% | 0% | -18%
COc1ccc(-n2ncc(C(=O)NC3CC3)c2C2CCN(C(=O)OC(C)(C)C)CC2)cc1 | 5% | -1% | 14 | -20% | 0% | 7%
C/C=C/c1ccc2c(c1)O[C@H](CN(C)C(=O)NC1CCCC1)[C@H](C)CN([C@H](C)CO)S2(=O)=O | -2% | 21µM* | -25 | 18µM* | 1% | -4%
Cn1c(N)c(-c2csc(Nc3ccccc3)n2)c(=O)n(C)c1=O | . | . | . | . | 45µM* | .
CCOC1=C2[C@@H](CN(S(=O)(=O)c3ccc(C)cc3)[C@H]2c2cccc3ccccc23)[C@H]2C(=O)N(C)C(=O)[C@H]2C1 | 0% | -1% | -23 | 6% | -24% | -1%
COc1cccc(CN2CCc3c(cc(C(=O)Nc4ccccc4)n3C)C2)c1 | . | . | . | . | 4% | .
Cc1ccc(C(=O)/C(=C/c2ccc(F)cc2)c2nc3ccccc3o2)cc1 | . | . | . | . | 7% | .
O=C(Nc1ccc(Cc2ccncc2)cc1)c1ccc([N+](=O)[O-])o1 | 3.7µM* | ? | -96* | ? | 21% | 5.2µM*
CCN(CC)C(=O)C1=C(C)N(Cc2ccccc2)C(=O)NC1c1ccc(F)cc1F (centres undefined) | . | . | . | . | 10% | .
C=C(C)COc1ccc2c(C)c(CCC(=O)NCC(O)c3ccccc3)c(=O)oc2c1 (centres undefined) | . | . | . | . | -2% | .
COC(=O)c1sc2nc(-c3ccccc3)nc(N3CCN(C)CC3)c2c1C | -16% | 26µM* | -15 | ? | -27% | -18%
O=C(CC(F)(F)F)N1CCC(N2C(=O)C3(CCCC3)C2c2ccccc2)CC1 (centres undefined) | . | . | . | . | 9% | .
Cc1cc(C)n(-c2nc(NC(C)(C)C)nc(NC(C)(C)C)n2)n1 | 10% | 1.8µM* | 14 | 2.1µM* | -1% | 4%
COc1cccc(C(=O)N2CCC3(CC2)CC(O)CCO3)c1OC (centres undefined) | . | . | . | . | 20% | .
CCOC(=O)c1ccc(N2CCN(c3ccccc3F)CC2)c(NC(=O)Nc2ccccc2)c1 | 1% | 16µM* | 23 | 16µM* | -15% | -1%
COc1ccc2[nH]c3c(=O)n(CCCCC(=O)NCCN4CCCC4)c(=S)[nH]c3c2c1 | 2% | 2% | -19 | 7% | 14µM* | 2%
C=CCN1CCN(C(=O)C2(CCO)CC23CCOCC3)CC1 (centres undefined) | . | . | . | . | 46% | .
CCn1c(O)c(N=NC(=O)CNC(=O)c2ccccc2F)c2ccccc21 | ? | ? | 0 | ? | -15% | ?
O=C1Cc2cc(-c3csc(NC4CC4)n3)ccc2N1 | . | . | . | . | 40µM* | .
Cc1ccc(C)c(N2CCN(CCCNC(=O)c3cnn(-c4ccc(F)cc4)c3C3CCN(C(=O)OC(C)(C)C)CC3)CC2)c1 | . | 3.3µM* | . | 4.1µM* | ? | .
O=C(NCCN1CCC(n2c(=O)[nH]c3ccccc32)CC1)c1cc(F)cc(F)c1 | -18% | -30% | -53* | -10% | ? | -1%
Cc1ccc(Nc2c(-c3ccccn3)nc3ccc(C)cn23)cc1 | ? | 7.3µM* | 0 | 3.3µM* | 0% | ?
Cc1ccc(NC(=O)C2CCCN2S(=O)(=O)c2cccc3nsnc23)c(Br)c1 (centres undefined) | . | 21µM* | . | ? | -15% | .
Cc1ccc(C(=O)CSc2nc3cc(C(=O)NC4CCCC4)ccc3c(=O)n2CC2CCCO2)c(C)c1 (centres undefined) | . | ? | . | 10µM* | -22% | .
NC(=O)C1CCN(C2=C(Cl)C(=O)c3ccccc3C2=O)CC1 | ? | 2.9µM* | -98* | 2.3µM* | -17% | 21µM*
SMILES | HT1080NT lethal | DT40 TDP1 no CPT | IL-1B inflam inh | DT40 TDP1 CPT | 12-LOX inh | HT1080 IDH1KD tx
Cc1ccc(NC(=O)c2oc3ccc(S(=O)(=O)N4CCC5(CC4)OCCO5)cc3c2C)cc1C | -2% | ? | 0 | 8.2µM*! | -5% | -5%
Cc1cc(C)c(Cn2cnc(-c3ccc([N+](=O)[O-])cc3)c2)c(C)c1 | -22% | 15µM* | -64* | 13µM* | -20% | ?
CCn1c(SCC(=O)Nc2nnc(C)s2)nc2c(c1=O)SC(C)C2 (centres undefined) | 3% | ? | 24 | -28% | 12% | 0%
CCCc1c(-c2cccc(Br)c2)ncn1Cc1cccc(-c2ccccc2)c1 | ? | 21µM* | 20 | 16µM* | 3.5µM* | ?
O=C(c1cc(C2CC2)[nH]n1)N1CCC2(CC1)NC(=O)N(c1cccc(F)c1)N2 | . | . | . | . | 11µM* | .
COc1ccc(CNC(=O)C[C@@H]2C[C@@H](C(C)C)[C@H](CNC(=O)c3cccnc3)C=C2C)cc1 | . | . | . | . | 4% | .
CC(=O)c1ccc(NC(=O)COC(=O)c2ccccc2N=Nc2ccc(N(C)C)cc2)cc1 | -1% | 21µM* | ? | ? | 0% | -2%
Cc1ccc(CNc2ncnc3cc(Cl)ccc23)o1 | -5% | 13µM* | -18 | 10µM* | ? | -3%
CCn1c(SC(C)C(=O)Nc2cccc(F)c2)nc2ccccc2c1=O (centres undefined) | . | . | . | . | 0% | .
COc1ccc(-n2c(SCC(=O)NCC3CCCO3)nc3n[nH]c(C)c3c2=N)cc1 (centres undefined) | -7% | 18µM* | -56* | ? | 0% | -4%
COc1ccc(Cc2nc3c4c(ncn3n2)Oc2c(ccc3ccccc23)C4c2ccc(OC)c(OC)c2)cc1 (centres undefined) | 23% | ? | 2 | -18% | -19% | 22%
NS(=O)(=O)c1ccc(CCNc2ncnc3sccc23)cc1 | -10% | 5.8µM* | 8 | 7.3µM* | 2% | ?
Cc1ccc(-n2ncc(C(=O)NCCCN3CCN(C)CC3)c2C2CCN(C(=O)OC(C)(C)C)CC2)c(C)c1 | . | ? | . | ? | -34% | .
Nc1[nH]c(C(=O)c2ccc(Br)cc2)c(-c2ccc(Br)cc2)c1C(=O)NCc1ccc(-c2ccccc2)cc1 | . | . | . | . | -15% | .
CCCS(=O)(=O)c1ncc(Cl)c(C(=O)Nc2c(C(=O)Nc3ccccc3)oc3ccccc23)n1 | . | 2.6µM* | . | 2.1µM* | 5% | .
Cc1cc(C)c(S(=O)(=O)N2CCCCC2CCNC(=O)C(=O)NCC2CCCO2)c(C)c1 (centres undefined) | 8% | ? | 4 | ? | -7% | -1%
COc1ccc2c(=O)c3c(=O)n(CCc4ccccc4)c(C(C)C)nc3oc2c1 | -1% | 15µM* | 12 | 26µM* | ? | 13%
CC(C)(C)OC(=O)N1CCN(c2ccc(NC(=O)Cn3nnc(-c4ccccc4)n3)cc2)CC1 | -16% | 23µM* | -9 | ? | ? | -12%
CCOc1ccc(CCNC(=O)Cn2ccc3cc(S(=O)(=O)N4CCCC4)ccc32)cc1 | -26% | ? | 23 | ? | 31% | -7%
Cc1cc(C(=O)Cn2nnc3ccccc3c2=O)c(C)n1-c1ccccc1F | -27% | ? | -22 | ? | 0% | ?
C=C(C)COc1ccc2c(C)c(CCC(=O)NC3CCS(=O)(=O)C3)c(=O)oc2c1 (centres undefined) | . | . | . | . | 3% | .
Cc1cc(SCC(=O)OC/C(O)=C(\C#N)c2nc3ccccc3[nH]2)c(C)cc1Br | ? | ? | -100* | ? | 0% | ?
